PubChem BioAssay (NCI)
Compounds without any hit were thinned out: in the full panel of roughly 83,000, 20% have a hit.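 Cells were grown in 96-well plates and exposed to the test compound at a single concentration for 48 hours; results are reported as percent growth, with values below 10 considered active.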 Unmarked numbers belong to inactive results. The source made the active and inactive calls.

Key:
Test in all cases: NCI-60 one-dose screen, 48 h (100 = growth as untreated, 0 = no growth, -100 = all killed)
Details in all cases: 10 µM unless noted
HCT-15 colon = test system: HCT-15 colon
HT29 colon = test system: HT29 colon
SNB-75 CNS = test system: SNB-75 CNS
SNB-19 CNS = test system: SNB-19 CNS
U251 CNS = test system: U251 CNS
PC-3 prostate = test system: PC-3 prostate
SK-MEL-5 melanoma = test system: SK-MEL-5 melanoma
UACC-62 melanoma = test system: UACC-62 melanoma
LOX IMVI melanoma = test system: LOX IMVI melanoma
SK-MEL-28 melanoma = test system: SK-MEL-28 melanoma
SK-MEL-2 melanoma = test system: SK-MEL-2 melanoma
EKVX NSCLC = test system: EKVX NSCLC
UO-31 renal = test system: UO-31 renal
TK-10 renal = test system: TK-10 renal
ACHN renal = test system: ACHN renal
CAKI-1 renal = test system: CAKI-1 renal
A498 renal = test system: A498 renal
MOLT-4 leukemia = test system: MOLT-4 leukemia
SN12C renal = test system: SN12C renal
CCRF-CEM leukemia = test system: CCRF-CEM leukemia

Structure (SMILES) | growth (HCT-15 colon) | growth (HT29 colon) | growth (SNB-75 CNS) [%] | growth (SNB-19 CNS) | growth (U251 CNS) | growth (PC-3 prostate) | growth (SK-MEL-5 melanoma) | growth (UACC-62 melanoma) | growth (LOX IMVI melanoma) | growth (SK-MEL-28 melanoma) | growth (SK-MEL-2 melanoma) | growth (EKVX NSCLC) | growth (UO-31 renal) | growth (TK-10 renal) | growth (ACHN renal) | growth (CAKI-1 renal) | growth (A498 renal) | growth (MOLT-4 leukemia) | growth (SN12C renal) | growth (CCRF-CEM leukemia)
N/C(=C\C(=O)n1nc(-c2ccccc2)cc1N)c1ccccc1 | 33.5% | 23.8% | 29.9 | 66.6% | 36.7% | 22.6% | 32.2% | 36.9% | 51.4% | 42.2% | -16.7% (active) | 69.5% | 38.2% | 101% | 63.7% | 65.3% | 67.8% | 43% | – | –
CCN(C(=O)CCl)C(C)(C)C(SSSC(c1ccc(Cl)cc1)C(C)(C)N(CC)C(=O)CCl)c1ccc(Cl)cc1 (configuration not stated) | 56.3% | 18% | 84.3 | 117% | 63.5% | 63.3% | 73.5% | -2.54% (active) | 66.6% | -24.6% (active) | 78.5% | – | 66.9% | 101% | 78.2% | 29.1% | 98.8% | – | 88.3% | –
COc1cc(C2CC(c3ccccc3)=NN2C=O)ccc1Oc1ccnc2cc(Cl)ccc12 (configuration not stated) | 59.3% | 75.9% | 69.9 | 71.2% | 88.6% | 31.4% | 1.25% (active) | 54.3% | 56.6% | 75.9% | 82.4% | – | 47.2% | 91.1% | 68.9% | 49.6% | 76.4% | 12.8% | 65.4% | 45.7%
CCN1C(=O)N(CC)C2C1NN=c1s/c(=C\c3ccc(Br)cc3)c(=O)n12 (configuration not stated) | 11.4% | 5.08% (active) | 26.2 | 21.4% | 16.5% | 18.6% | -4.8% (active) | 39.9% | 25.1% | 59.9% | 24.8% | – | 35.4% | 52.7% | 29.2% | 23.8% | 12.6% | – | 33.9% | 11.4%
CCN(CC)CC(=O)Nc1c(C)cc(C(=O)NN)cc1C | 103% | 96.1% | 84.9 | 97.3% | 97.5% | 101% | 102% | 97.6% | 94.3% | 106% | 117% | 102% | 84.7% | 102% | 107% | 95.8% | 99.7% | 85.2% | – | 114%
O=c1c2cc(Br)cc(Br)c2nc(-c2ccc(Cl)cc2)n1/N=C\c1ccccc1F | 88.3% | 77.3% | 13.7 | 68.8% | 55.1% | -87.1% (active) | 89.4% | 70.7% | 70.3% | 98.4% | 78.4% | – | 21.6% | 33.1% | 26.4% | 27% | 85.6% | 74% | 58.2% | 71.7%
Oc1ccc(-c2nc3ccccc3s2)cc1CN(Cc1ccccn1)Cc1ccccn1 | 15.2% | 25.7% | 38.7 | 20.5% | 8.51% (active) | 30.3% | -67.4% (active) | 8.93% (active) | 2.31% (active) | 33.1% | 3.08% (active) | 5.39% (active) | – | 2.77% (active) | 4.42% (active) | -15.8% (active) | 31.9% | 2.86% (active) | – | 6.5% (active)
O=C1OC(/C=C/c2ccccc2)=NC/1=C/c1ccccc1[N+](=O)[O-] | 97.9% | 98.2% | 82 | 104% | 100% | 92.7% | 99.8% | 110% | 89.1% | 97.3% | 94.7% | – | 66.5% | – | 91.8% | 88.7% | 121% | 91.1% | – | –
O=C(CCCN1CCC(O)(c2ccc(Br)cc2)CC1)c1ccc(F)cc1 | 49.8% | 22.1% | 67.7 | 78.4% | 64.4% | 69.7% | -1.83% (active) | 43.6% | 53.7% | 74.6% | 100% | – | – | 96.6% | 72.5% | 82.1% | 82.2% | 60.3% | 72.8% | 63.8%
N=C(N)c1ccc(-c2ccc(-c3ccco3)o2)cc1F | -40.6% (active) | -2.59% (active) | 41.4 | 67.2% | -16.8% (active) | 24.5% | -93.6% (active) | -68.6% (active) | -9.26% (active) | -46.8% (active) | -66.8% (active) | – | -57.2% (active) | 7.98% (active) | 12.2% | 23.1% | 11.6% | 0.311% (active) | 39.8% | –
O=C(Nc1ccc(Cl)cc1)c1cc(-c2ccc(Cl)cc2)c2sc(=O)[nH]c2n1 | 7.94% (active) | -24% (active) | 10.5 | 8% (active) | 0.838% (active) | -13.5% (active) | -19.6% (active) | -14.7% (active) | 13.4% | 25.2% | – | 9.13% (active) | -5.54% (active) | 0.672% (active) | 0.731% (active) | 8.17% (active) | -43.8% (active) | -24.2% (active) | -9.7% (active) | 5.46% (active)
CCOC(=O)C1=C(C)NC(=S)NC1c1ccccc1 (configuration not stated) | 104% | 110% | 82.6 | 104% | 105% | 115% | 103% | 95.6% | 101% | 112% | – | 97.6% | 76.4% | 104% | 99.6% | 87.5% | 86.3% | – | 103% | –
COC(=O)[C@@H](Cc1c[nH]c2ccccc12)NC(=O)/C=C/c1ccccc1 | 13.7% | 85.5% | 15.3 | 46.4% | 14.2% | 18.7% | 31.4% | 44.1% | 38.3% | 44.3% | 16.6% | – | 36.8% | 54.1% | 39.2% | 31.7% | -9.95% (active) | 24.1% | 50.7% | –
CS(=O)(=O)c1ccc(Cl)c([N+](=O)[O-])c1 | 99.4% | 94.7% | 114 | 105% | 109% | 77.8% | 106% | 112% | 88.2% | 127% | 99.8% | – | 5.92% (active) | 108% | 108% | -88.3% (active) | 106% | 53.2% | 107% | –
CC1=C(/C=C/C(C)=C/C=C(C(=O)O)\C(C)=C\C(=O)O)C(C)(C)CCC1 | 105% | 96.8% | 87.5 | 97.8% | 94.6% | 91.3% | 111% | 96.9% | 94.9% | 114% | – | 124% | 92.7% | 98% | 99.9% | 117% | 91.2% | 86.3% | 92% | 93.3%
O=C(Nc1cccc(C2=NCCN2)c1)c1ccc(N=Nc2ccc(C(=O)Nc3cccc(C4=NCCN4)c3)cc2)cc1 | 82.2% | 71.8% | 48.7 | 53.2% | 16.5% | 63.4% | 80.4% | 68.4% | 75.8% | 59.3% | 56.6% | – | 72.8% | 40.2% | 52.4% | 90.7% | 66.3% | 80.9% | 49.9% | –
O=C(CC(=O)c1ccccc1F)Nc1ccc([N+](=O)[O-])cc1 | 87.8% | 91.8% | 79.1 | 96.9% | 94.7% | 98.3% | 86.4% | 80.1% | 99.7% | 100% | 84% | – | 89.3% | 91.7% | 100% | 106% | 109% | 93.3% | 85.3% | –
